Laboratory results reported in PubChem BioAssay.
Calls of active or inactive are those of the source.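 Rule for the calls, unless noted: active = inhibition at or above 50% at 10 µM; inactive = inhibition below 50%.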

Tests used:
[1] = inhibitors of TNFa-induced NFkB p65 translocation, primary screen, imaging, HUVEC, MLSMR starter and 10KST1 sets (AID 438;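 active = inhibition above 20% together with a positive visual image hit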;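 note: compound added about 3h40 before a 20 min TNFalpha stimulation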;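 for inhibition: signal is the nuclear over cytoplasmic p65 intensity ratio per well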); conditions: HUVEC TNFa-induced p65 nuclear translocation; cell count: measured here: nuclei count (cytotoxicity indicator), at 2.08 µM; inhibition: at 2 µM, stronger effect = higher value, 0% TNFa-plus-vehicle, 100% no-TNFa wells
[2] = inhibitors of mutant huntingtin aggregation, primary screen, imaging, exon1htt(103Q)mCFP cells, high-content imaging (AID 483;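 active = visual image review flags a hit and inhibition of aggregation exceeds 20%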;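 note: compound exposure lasted 3 days before fixation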;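 for nuclei count: percent of the per-plate median nuclei count of sample wells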); conditions: exon1htt(103Q)mCFP cell line, aggregate imaging, at 2 µM; inhibition of aggregation: stronger effect = higher value; nuclei count: measured here: cell count, toxicity
[3] = inhibitors of E-selectin induction by TNFa, primary screen, imaging, HUVEC, immunofluorescence, MLSMR starter and 10KST1 sets (AID 487;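 active = visually confirmed hit in the image check and inhibition above 20%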;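 for inhibition: signal is fraction of cell area covered by stained E-selectin grains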;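 for nuclei count: 100% = median nuclei count of all wells on the same plate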); conditions: HUVEC TNFalpha-induced E-selectin immunofluorescence imaging, at 2 µM; inhibition: stronger effect = higher value; nuclei count: measured here: cell number, toxicity
[4] = molecular target: Voltage-gated potassium channel subunit beta-2 (Rattus norvegicus) (UniProt P62483); assay: KvBeta enzyme negative modulators, primary screen, biochemical, NADPH fluorescence (AID 622;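 active = fluorescence slope higher than the sample average by over 3 SD, cut at about -0.22 in these data, passing the limit was not always enough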;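 note: slope of raw intensity against log time taken from 70 to 1610 s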); conditions: recombinant KvBeta, 4-cyanobenzaldehyde reduction, at 10 µM, stronger effect = higher value
Voltage-gated potassium channel subunit beta-2 (Rattus norvegicus), sequence (P62483 whole entry, looked up): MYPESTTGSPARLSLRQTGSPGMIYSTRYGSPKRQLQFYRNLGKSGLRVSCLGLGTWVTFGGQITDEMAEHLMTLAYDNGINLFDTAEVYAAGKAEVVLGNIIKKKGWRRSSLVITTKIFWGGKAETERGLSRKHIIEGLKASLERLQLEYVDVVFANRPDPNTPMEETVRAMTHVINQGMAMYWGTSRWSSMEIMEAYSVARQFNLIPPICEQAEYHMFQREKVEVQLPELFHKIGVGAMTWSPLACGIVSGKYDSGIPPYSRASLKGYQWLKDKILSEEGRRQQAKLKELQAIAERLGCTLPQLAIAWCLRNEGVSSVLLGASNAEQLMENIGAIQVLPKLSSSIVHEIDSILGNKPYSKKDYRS

[5] = molecular target: Voltage-gated potassium channel subunit beta-2 (Rattus norvegicus) (UniProt P62483); assay: KvBeta positive modulators, primary screen, biochemical, NADPH fluorescence (AID 623;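 active = NADPH fluorescence slope more negative than the mean of all samples by about 3 SD, 99.7% confidence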;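 note: fluorescence intensity change per second fitted from 20 to 320 s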); conditions: Recombinant KvBeta, NADPH fluorescence decrease slope, 10 min; at 10 µM; stronger effect = lower value
[6] = molecular target: Alpha-2C adrenergic receptor (Homo sapiens) (UniProt P18825); assay: modulators of alpha2C/GIRK thallium flux, primary screen, cell-based, HEK293 alpha2C/GIRK1/2 (AID 624;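 active = fluorescence slope after compound addition differing from the mean of all screened samples at 99.7% confidence, in either direction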;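 note: slope of fluorescence ratio to pre-addition baseline per second over 15 to 24 s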); conditions: thallium flux BTC fluorescence, at 10 µM, actives lie on both sides
Alpha-2C adrenergic receptor (Homo sapiens), sequence (P18825 whole entry, looked up): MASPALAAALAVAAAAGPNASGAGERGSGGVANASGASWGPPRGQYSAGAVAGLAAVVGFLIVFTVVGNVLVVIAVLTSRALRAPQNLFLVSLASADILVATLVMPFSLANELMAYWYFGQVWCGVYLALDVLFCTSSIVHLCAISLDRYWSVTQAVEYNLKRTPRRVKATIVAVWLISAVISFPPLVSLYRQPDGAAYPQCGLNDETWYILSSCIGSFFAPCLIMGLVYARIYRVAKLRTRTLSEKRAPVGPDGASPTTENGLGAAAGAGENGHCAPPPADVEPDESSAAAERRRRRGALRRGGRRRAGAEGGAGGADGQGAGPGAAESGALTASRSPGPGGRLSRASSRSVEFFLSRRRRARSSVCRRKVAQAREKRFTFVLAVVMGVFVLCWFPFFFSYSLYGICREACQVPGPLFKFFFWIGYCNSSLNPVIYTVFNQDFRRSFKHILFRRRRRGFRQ

[7] = inhibitors of Sendai virus-induced IRF3 signaling, primary screen, TLR/RLR signaling modifier project, cell-based, Sendai virus stimulus, luciferase, 10K MLSCN set (AID 602276); conditions: HEK293 RL24 IRF3 luciferase reporter, at 10 µM, stronger effect = higher value;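 note: firefly luciferase from ISG56 promoter only with Renilla not read in this screen; 0% = Sendai virus plus DMSO and 100% = medium plus DMSO without virus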
[8] = inhibitors of poly I:C-induced TLR3 signaling, primary screen, cell-based, poly I:C stimulus, luciferase, 10K MLSCN set (AID 602277;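 active = inhibition of the reporter signal at or above 50%; inactive = inhibition below 50%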); conditions: HEK293-TLR3 RL24 IRF3 luciferase reporter, at 10 µM, stronger effect = higher value

SMILES | cell count [1] | inhibition [1] | inhibition of aggregation [2] | nuclei count [2] [%] | inhibition [3] | nuclei count [3] [%] | fluorescence slope [4] | NADPH fluorescence slope [5] | slope [6] | inhibition [7] | inhibition [8]
Cc1cc2c(c(=O)n1C)C(Cc1ccccc1)C(C#N)=C(N)O2 (centres undefined) | 620 | -20.7% (inactive) | 24.9% (inactive) | 99.1 | -61.8% (inactive) | 117 | -0.322 (inactive) | -3.8e-05 (inactive) | 0.00445 (inactive) | 9.72% (inactive) | 14.5% (inactive)
CC(=O)NCc1ccc(C(=O)CSc2nnc(-c3ccncc3)n2Cc2ccccc2)o1 | 461 | -1.1% (inactive) | 16.2% (inactive) | 96 | -25.7% (inactive) | 127 | -0.59 (inactive) | -5.8e-05 (inactive) | 0.00604 (inactive) | 12.6% (inactive) | 20.5% (inactive)
Cc1cc(N2C(=O)C(O)=C(C(=O)c3ccc(C)o3)C2c2cccs2)no1 (centres undefined) | 257 | -3.6% (inactive) | 13.3% (inactive) | 75.8 | 12% (inactive) | 103 | -0.42 (inactive) | -1.8e-05 (inactive) | 0.00606 (inactive) | -1.8% (inactive) | -26.2% (inactive)
Cc1cc(=O)oc2cc(OCC(=O)OCC(=O)N3CCc4ccccc43)ccc12 | 358 | 4.7% (inactive) | -5% (inactive) | 88.9 | -44.9% (inactive) | 103 | -0.331 (inactive) | -5.7e-05 (inactive) | 0.00553 (inactive) | 11% (inactive) | 16.2% (inactive)
CSc1nc2ccc(S(=O)(=O)N3CCOCC3)cc2s1 | 328 | -2.2% (inactive) | 28.3% (inactive) | 95.2 | -22% (inactive) | 129 | -0.415 (inactive) | -6.4e-05 (inactive) | 0.00411 (inactive) | 17.9% (inactive) | 15.4% (inactive)
CC(=O)n1nc(-c2ccco2)nc1SCc1ccccc1 | 573 | 2.8% (inactive) | 25.1% (inactive) | 100 | -122% (inactive) | 94.1 | -0.599 (inactive) | 1.3e-05 (inactive) | 0.00839 (inactive) | -22.5% (inactive) | -108% (inactive)
CC1CCCN(C(=O)CN2CCN(C(=O)c3ccco3)CC2)C1 (centres undefined) | 238 | 0.4% (inactive) | 20.8% (inactive) | 76 | -18.8% (inactive) | 152 | -0.596 (inactive) | -6.2e-05 (inactive) | 0.00367 (inactive) | 7.97% (inactive) | 14.7% (inactive)
CCCNC(=O)C1=C(C)C(=O)OC12CCC(C)CC2 (centres undefined) | 666 | 1.6% (inactive) | -3.8% (inactive) | 115 | -28.8% (inactive) | 115 | -0.589 (inactive) | 1.9e-05 (inactive) | 0.00681 (inactive) | 3.82% (inactive) | 12% (inactive)
CCOc1ccc2c(c1)n(CO)c(=S)n2CO | 677 | -26.5% (inactive) | 4.4% (inactive) | 68.8 | 15.1% (inactive) | 105 | -0.498 (inactive) | -4.8e-05 (inactive) | 0.00378 (inactive) | 16.9% (inactive) | 19.4% (inactive)
